These compounds were tested on PDPK1. Conditions: concentration: 1 μM, replicates: in singlicate; n = 1.
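Further: KINOMEscan kinase panel screen.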

| Structure (SMILES) | %Inh [%] |
| --- | --- |
| COc1cc2ncn(-c3cc(OCC4CCCO4)c(C(N)=O)s3)c2cc1OC (stereo not shown) [GSK204607] | 0 |
| COc1ccccc1-c1ccc2c(NC(=O)C3CC3)n[nH]c2n1 [SB-711239] | 13 |
| Cc1cccc(-c2cc(Nc3ccncc3)c3ccccc3n2)n1 [GSK223675] | 0 |
| COc1ccc(Nc2nccc(-c3cccc(NC(=O)c4cc5cc(F)ccc5[nH]4)c3)n2)cc1 [GSK1229782] | 21 |
| COc1ccc(Nc2nccc(NCCNC(=O)Nc3ccccc3F)n2)cc1 [GSK1379901] | 0 |
| NC(=O)c1nnc2ccccc2c1N | 7 |
| CC(C)(C)c1ccc(C(=O)Nc2cn3cc(Cl)ccc3n2)cc1 | 0 |
| COc1cccc(NC(=O)NC2CCN(c3ccnc(Nc4ccc(F)cc4)n3)C2)c1 (stereo not shown) [GSK1379721] | 0 |
| Cc1ccc(-c2cc(-c3c[nH]nc3-c3ccccn3)ccn2)cc1 [GW684088] | 0 |
| Cc1cc(N2Cc3ccccc3C2)nc(Nc2ccc(S(=O)(=O)N3CCOCC3)cc2)n1.Cl [GSK1669917] | 0 |
| CC(C)(C)c1ccc(C(=O)Nc2cn3cc(-c4cccnc4)ccc3n2)cc1 | 2 |
| Cc1ccccc1-n1cnc2c(N)ncnc21 [SKF-97510] | 6 |
| Fc1cccc(COc2nnc(-c3ccc4c(c3)CCO4)o2)c1 | 0 |
| Cc1ccc(C(=O)Nc2ccc(Nc3ccnc4cc(-c5ccccn5)ccc34)cc2O)cc1.Cl [GW440146] | 0 |
| CS(=O)(=O)c1ccc(-c2c(-c3ncn[nH]3)sc(N3CCOCC3)c2C#N)cc1 | 0 |
| COc1cc2nccc(Nc3ccc(NC(=O)c4ccc(C)cc4)c(O)c3)c2cc1OC.Cl [GW440132] | 0 |
| COC(=O)c1c(-c2ccccc2)c2cc(OC)ccc2c(=O)n1Cc1ccccc1 | 0 |

| Structure (SMILES) | %Inh [%] |
| --- | --- |
| O=C(O)COc1ncnc2cc(-c3ccc4[nH]ncc4c3)sc12 | 0 |
| COc1ccc(C2=C(Nc3cccc(C(=O)O)c3)C(=O)NC2=O)cc1 [SB-390765] | 21 |
| CCn1c(-c2ccccn2)nc2cnccc21 [SB-736398] | 97 |
| Cn1ccc2ncnc(Oc3ccc(Nc4nc5ccccc5[nH]4)cc3)c21 | 19 |
| O=C(Nc1n[nH]c2cc(-c3cccc(F)c3F)ccc12)C1CC1 [SB-733894] | 19 |
| Clc1cc(Cl)cc(Nc2ccnc(Nc3cc(Cl)cc(Cl)c3)n2)c1 [GSK175726] | 19 |
| Cc1cccc(-c2nc(Nc3ccncc3)c3ccccc3n2)n1 [GW855857] | 24 |
| CCCc1ccc(S(=O)(=O)NC2CCN(c3ccnc(Nc4ccc(F)cc4)n3)C2)cc1 (stereo not shown) [GSK1379715] | 82 |
| COc1ccc(CNC(=O)NC2CCN(c3ccnc(Nc4cc(OC)c(OC)c(OC)c4)n3)C2)cc1 (stereo not shown) [GSK1379748] | 0 |
| Cc1c(O)cccc1Nc1ccnc2ccc(C(F)(F)F)cc12.Cl [GW466413] | 0 |
| Cc1c(Cn2ccn3c(=O)cc(N4CCOCC4)nc23)cccc1C(F)(F)F [GSK2289044] | 17 |
| COC(=O)c1c(-c2ccccc2)c2cc(C(=O)O)ccc2c(=O)n1Cc1ccccc1 | 14 |
| Cl.c1ccc(-c2n[nH]cc2-c2ccnc(-c3ccc(CN4CCOCC4)cc3)c2)nc1 [GW776245] | 21 |
| Cc1cc(NCC(c2ccccc2)c2ccccc2)nc(NCc2ccc(C(F)(F)F)cc2)n1 [GW497681] | 0 |
| COc1cccc(-c2cc(-c3c[nH]nc3-c3ccccn3)ccn2)c1 [GW680338] | 0 |
| O=C(Nc1ccccc1)Nc1cccc(Oc2ccc3nccn3n2)c1 | 0 |
| Nc1ncnc2[nH]c(-c3ccccc3)nc12 [AH5015] | 21 |

Reference: paper PMC5540273 (PLoS ONE, 2017)
